Among all 1,900 compounds or so, about 250 (13%) were called active. Roughly 4% stayed inconclusive and do not appear here.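 The calls were made as follows: active = fitted curve reaches 40% rescue activity at or below the top valid dose, in every test run; inconclusive = test runs disagree, some active and some inactive; inactive = every run misses the threshold or moves the wrong way.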 Only a sample is shown. Entries with a potency or affinity are not part of this list.
Assay: suppressors of statin myotoxicity in myotubes, dose response, cell-based, C2C12 myotubes, ATP luminescence, cherry pick (AID 624405);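 also: myotubes are challenged with simvastatin at 10 µM to lower ATP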
Conditions: C2C12 myotubes + simvastatin, 48 h, scaled: DMSO wells 0, geranylgeraniol wells 100; series mostly up to 19.5 µM
With `CC(=O)c1cc(C#N)c(Oc2ccc(Cl)cc2Cl)nc1C` the outcome was “inactive”.
In the case of `CC(=O)C1=C(O)C(=O)N(c2ccc(S(N)(=O)=O)cc2)C1c1ccccc1F` (centres undefined), the outcome is reported as “inactive”.
In the case of `C[C@@H]1CN([C@H](C)CO)C(=O)c2cc(C3=CCCCC3)cnc2O[C@@H]1CN(C)C(=O)Nc1ccc(F)cc1`, the outcome is reported as “inactive”.
In the case of `Cc1noc(C)c1NC(=O)Nc1ccc2c(c1)C(=O)N([C@@H](C)CO)C[C@@H](C)[C@@H](CN(C)C(=O)Nc1cccc3ccccc13)O2`, the outcome is reported as “inactive”.
For `CC(O)CNc1nc2ccccc2n1-c1ncnc2sc3c(c12)CCC3` (centres undefined), the outcome was “inactive”.
With `Oc1[nH]c2ccccc2c1C=NCC1CCCO1` (centres undefined) the outcome was “inactive”.
For `CCOC(=O)C1=NN(C(=O)Cc2ccccc2)C(O)(c2ccc(Cl)cc2)C1` (centres undefined), the outcome was “inactive”.
With `C[C@@H]1CN([C@H](C)CO)C(=O)Cc2cc(NC(=O)Nc3cccc4ccccc34)ccc2O[C@H]1CN(C)Cc1ccc(C(=O)Nc2ccccc2N)cc1` the outcome was “inactive”.
With `C[C@H]1CN([C@@H](C)CO)C(=O)Cc2cc(NC(=O)Nc3cccc4ccccc34)ccc2O[C@@H]1CN(C)Cc1ccc(C(=O)Nc2ccccc2N)cc1` the outcome was “inactive”.
With `C[C@@H]1CN([C@@H](C)CO)C(=O)Cc2cc(NC(=O)Nc3cccc4ccccc34)ccc2O[C@@H]1CN(C)Cc1ccc(C(=O)Nc2ccccc2N)cc1` the outcome was “inactive”.
In the case of `C[C@@H]1CN([C@H](C)CO)C(=O)Cc2cc(NC(=O)Nc3cccc4ccccc34)ccc2O[C@@H]1CN(C)Cc1ccc(C(=O)Nc2ccccc2N)cc1`, the outcome is reported as “inactive”.
With `CCN(CC)C(=O)c1scc2c1OCCO2` the outcome was “inactive”.
In the case of `CC1CC(c2ccccc2)n2nc(N3C(=O)c4ccccc4C3=O)nc2N1` (centres undefined), the outcome is reported as “inactive”.
In the case of `Cc1nnc(SCC(=O)NCc2ccccc2)n1-c1ccccc1`, the outcome is reported as “inactive”.
For `c1ccc(CSc2nnc(-c3ccccn3)n2-c2ccccc2)cc1`, the outcome was “inactive”.
With `COc1ccc(CN(C)C[C@@H]2Oc3ccc(NC(=O)Cc4ccccc4)cc3CC(=O)N([C@H](C)CO)C[C@H]2C)cc1` the outcome was “inactive”.
With `CC(=O)Nc1cccc(Nc2nc(-c3ccccc3F)nc3ccccc23)c1` the outcome was “inactive”.
In the case of `CCCC(=O)NC(=S)Nc1cccc(C(C)=O)c1`, the outcome is reported as “inactive”.
In the case of `CCN(C(=O)COC(=O)c1cnc(C)cn1)C1CCCCC1`, the outcome is reported as “inactive”.
In the case of `Cc1cc(C)c2c(c1)/C(=N/NS(=O)(=O)c1ccccc1)CCC2`, the outcome is reported as “inactive”.
With `Cc1ccccc1N(CC(=O)NC1CCCC1)C(=O)CS(=O)CC(=O)Nc1ccc2c(c1)OCO2` (centres undefined) the outcome was “inactive”.
For `CC1CCN(S(=O)(=O)c2ccc3ccccc3c2)CC1`, the outcome was “inactive”.
In the case of `CC(C)C(=O)Nc1cc(S(=O)(=O)N2CCOCC2)ccc1N1CCCCC1`, the outcome is reported as “inactive”.
In the case of `OCCNCc1cccc(-c2ccccc2)c1O`, the outcome is reported as “inactive”.

Reference: PubChem BioAssay AID624405 (Broad Institute, 2012)
